# The panel holds about 83,000 compounds, 20% with a hit somewhere; the sample as a whole holds those more often.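 48-hour exposure, single concentration, 96-well plates; percent growth endpoint where 0 means no net growth. Active: below 10.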 Unmarked numbers belong to inactive results. Activity calls are given as the source filed them.
# Tested on: HL-60(TB) leukemia
# Assay: NCI-60 one-dose screen, 48 h (100 = growth as untreated, 0 = no growth, -100 = all killed)
# Conditions: 10 µM unless noted
row,Compound,growth
1,COc1c(B(O)O)cc(C)cc1-c1nc2ccc3[nH]ncc3c2c2c1CCCC2,13.3%
2,CC(=O)OC(C)C(=O)NCC(C)O (stereo not given),86.9%
3,COS(=O)(=O)CCN(CCOS(C)(=O)=O)S(C)(=O)=O,82.9%
4,C=C1C(=O)O[C@H]2[C@H]1CC/C(COC(=O)NCc1ccc(Cn3c(=O)sn(CCCCl)c3=O)cc1)=C\CC[C@@]1(C)O[C@@H]21,-50.6% (active)
5,Cc1cc2nc3c4cc([N+](=O)[O-])cc([N+](=O)[O-])c4n(CCN(C)C)c3nc2cc1C,98.2%
6,COc1ccc(C2CC(n3ccnc3)c3cc(OC)c(OC)c(OC)c32)cc1O (stereo not given),83.6%
7,CCOC(=O)c1c(Cl)c2c(n1Cc1ccccc1)-c1oncc1CCC2,25.7%
8,CCN1CCN(CCNc2nccc(-c3c(-c4ccc(F)c(O)c4)nc4occn34)n2)S1(=O)=O,1.1% (active)
9,CC(C)(C)OC(=O)N1CCC(O)[C@@H](O[Si](c2ccccc2)(c2ccccc2)C(C)(C)C)[C@H]1/C=C/c1ccccc1 (stereo not given in full),55.9%
10,C[C@]12CC[C@@H]3c4ccc(OS(=O)(=O)O)cc4CC[C@H]3[C@@H]1CC[C@@H]2NS(=O)(=O)c1ccc(-c2ccccc2)cc1,43.9%
11,COc1ccc2c(CCCC(c3ccccc3)c3ccccc3)c3[n+](cc2c1OC)CCc1cc2c(cc1-3)OCO2,-30.9% (active)
12,C#CC[C@@H]1C[C@]2(C)[C@H]3CC[C@@H]4[C@H]5[C@H](C(=C)C)CC[C@]5(C(=O)O)CC[C@@]4(C)[C@]3(C)CC[C@H]2C(C)(C)[C@H]1O,44.2%
13,N#Cc1c(N)n(C2OC(CO)C(O)C2O)c2ncnc(N)c12 (stereo not given),-67.1% (active)
14,CCCCNC1(C#N)CCN(Cc2ccccc2)CC1,153%
15,c1ccc(Nc2ncc3c(n2)-c2cccn2CC3)cc1,107%
16,C[C@@H]1COCCN1c1cc(C2([S@](C)(=N)=O)CC2)nc(-c2ccnc3[nH]ccc23)n1,-9.62% (active)
17,O=C1C(Cl)=C(Nc2ccc(S(=O)(=O)c3ccc(NC4=C(Cl)C(=O)c5ccccc5C4=O)cc3)cc2)C(=O)c2ccccc21,32.7%
18,O=C(NCCCNc1cc(-c2cn(-c3ccccc3)nc2-c2cccc(O)c2)ccn1)c1ccc(F)cc1,-2.74% (active)
19,CCCCCCN(CCCCCC)CCC(=O)Nc1ccc(S(=O)(=O)c2ccc(NC(=O)CCN(CCCCCC)CCCCCC)cc2)cc1,80%
20,COc1ccc(-c2csc(C3=C(O)CN(CCCN4CCCC4=O)C3=N)n2)cc1OC,114%

row,Compound,growth
1,CC1CCCN(CCCCOc2ccc(-c3ccc(C#N)cc3)cc2)C1 (stereo not given),92.6%
2,Nc1c(C(=O)Nc2ccccn2)sc2nc3c(cc12)CCCCC3,-9.45% (active)
3,Cc1ccc(S(=O)(=O)N2CCc3ccc(O)c4c3C2CCc2ccccc2-4)cc1 (stereo not given),91.3%
4,CCNC(=S)n1nc(SC)c(C(=O)OCC)c1N,100%
5,Cc1cc(Nc2nc(N[C@@H](C)c3ncc(F)cn3)ncc2Cl)n[nH]1,54.2%
6,CCOC(=O)c1nnn(-c2no[n+]([O-])c2-c2ccc(OC)cc2)c1COc1cccc2cccnc12,-18.3% (active)
7,Cc1nn(-c2ccccc2)c(/N=C/N(C)C)c1/C=C/C(=O)c1ccc(Cl)cc1,76.3%
8,C[n+]1cc2cc(C(N)=O)[nH]c3c(=N)c(Cl)c(N)c1c23,78.8%
9,O=c1cc(C(F)(F)F)[nH]c(=S)[nH]1,94.1%
10,CN(C)CCCNC1=C(Cl)C(=O)c2ccccc2C1=O,45.3%
11,O=C1/C(=C/c2ccc(Cl)cc2Cl)CN(S(=O)(=O)c2ccccc2)C/C1=C\c1ccc(Cl)cc1Cl,11%
12,COc1ccc(C(=O)N2c3ccccc3Sc3ccccc32)c(OC)c1,0.583% (active)
13,CCCCCCCCCCCCCCCC[n+]1cccc(C#N)c1,30.4%
14,Cn1c2ccc(Br)cc2c2c3c(c4c5ccccc5[nH]c4c21)C(=O)N(O)C3=O,-58.6% (active)
15,C[N+]1=C(/C=C/c2ccc(I)cc2)C(C)(C)c2ccccc21,39.4%
16,CN1CCN(Cc2ccc(NC(=O)c3[nH]ncc3Nc3ncnc4c3CCC4)cc2)CC1,-22.1% (active)
17,C/C(C=O)=C\c1ccc2c(c1)OCO2,102%
18,CN(C)C(=S)N/N=C\C=N/NC(=S)N(C)C,-23% (active)
19,Clc1ccc(N2N=C(c3cccc(Nc4ccncc4)c3)CC2c2ccc3c(c2)OCO3)cc1 (stereo not given),22.5%
20,CCNc1nnc(COc2ccc(CNC(=O)CCCC/C=C/C(C)C)cc2OC)o1,98.4%

# — PubChem BioAssay (NCI)
